Test results published in PubChem BioAssay (NCI).
The panel holds about 83,000 compounds, 20% with a hit somewhere; the sample as a whole holds those more often.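 The endpoint reported here, percent growth, reads 100 for growth as untreated, 0 for no net growth and -100 for all cells dead.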 Activity calls are given as the source filed them. Rule for the calls: active = growth percent below 10; inactive = the rest.

Tests used:
Experiment in all cases: NCI-60 one-dose screen, 48 h (100 = growth as untreated, 0 = no growth, -100 = all killed)
Settings in all cases: 10 µM unless noted
DU-145 prostate = test system: DU-145 prostate
K-562 leukemia = test system: K-562 leukemia
MALME-3M melanoma = test system: MALME-3M melanoma
MDA-MB-231 breast = test system: MDA-MB-231 breast
RXF 393 renal = test system: RXF 393 renal
SF-268 CNS = test system: SF-268 CNS
SF-295 CNS = test system: SF-295 CNS
SF-539 CNS = test system: SF-539 CNS
UACC-257 melanoma = test system: UACC-257 melanoma
HCT-15 colon = test system: HCT-15 colon
HT29 colon = test system: HT29 colon
SNB-75 CNS = test system: SNB-75 CNS
SNB-19 CNS = test system: SNB-19 CNS
U251 CNS = test system: U251 CNS
PC-3 prostate = test system: PC-3 prostate
SK-MEL-5 melanoma = test system: SK-MEL-5 melanoma
UACC-62 melanoma = test system: UACC-62 melanoma
LOX IMVI melanoma = test system: LOX IMVI melanoma
SK-MEL-28 melanoma = test system: SK-MEL-28 melanoma
M14 melanoma = test system: M14 melanoma

Measured: growth

Cc1cc(Cc2cc(C)cc(C(C)(C)C)c2O)c(O)c(C(C)(C)C)c1
active: SF-295 CNS 6.54%
inactive: DU-145 prostate 43.5% | K-562 leukemia 13% | MALME-3M melanoma 67.1% | MDA-MB-231 breast 57.2% | RXF 393 renal 40.9% | SF-268 CNS 49.2% | SF-539 CNS 62.4% | UACC-257 melanoma 59.8% | HCT-15 colon 21.4% | HT29 colon 25% | SNB-75 CNS 69.3% | SNB-19 CNS 48% | U251 CNS 32.5% | PC-3 prostate 33.9% | SK-MEL-5 melanoma 48.3% | UACC-62 melanoma 47% | LOX IMVI melanoma 47.5% | SK-MEL-28 melanoma 80.3%

COc1cc(/C=C/C(=O)c2cccc(-n3cc(-c4ccccc4)[nH]c3=O)c2)cc(OC)c1OC
active: DU-145 prostate 7.58% | K-562 leukemia 5.48% | MALME-3M melanoma 2.69% | MDA-MB-231 breast 5.03% | RXF 393 renal -69.7% | SF-539 CNS -88.8% | UACC-257 melanoma -13.2% | HCT-15 colon 0.0594% | HT29 colon -72% | U251 CNS -78.6% | PC-3 prostate 7.64% | SK-MEL-5 melanoma -90.1% | UACC-62 melanoma -86.3% | LOX IMVI melanoma -85.2% | SK-MEL-28 melanoma -48.4%
inactive: SF-268 CNS 17.7% | SF-295 CNS 51% | SNB-75 CNS 34.2% | SNB-19 CNS 20.2%

Nc1c(C(=O)c2ccc(Cl)s2)sc2nc3c(cc12)CCCC3
inactive: DU-145 prostate 110% | K-562 leukemia 101% | MALME-3M melanoma 100% | MDA-MB-231 breast 108% | RXF 393 renal 113% | SF-268 CNS 104% | SF-295 CNS 102% | SF-539 CNS 96.8% | UACC-257 melanoma 105% | HCT-15 colon 107% | HT29 colon 94.2% | SNB-75 CNS 103% | SNB-19 CNS 105% | U251 CNS 97.8% | PC-3 prostate 88.4% | SK-MEL-5 melanoma 96.8% | UACC-62 melanoma 106% | LOX IMVI melanoma 96.8% | SK-MEL-28 melanoma 119%

Nc1ccc2c(S(=O)(=O)O)ccc(S(=O)(=O)O)c2c1
inactive: DU-145 prostate 115% | K-562 leukemia 90.6% | MALME-3M melanoma 109% | MDA-MB-231 breast 111% | RXF 393 renal 114% | SF-268 CNS 102% | SF-295 CNS 105% | SF-539 CNS 88.5% | UACC-257 melanoma 95.3% | HCT-15 colon 105% | HT29 colon 105% | SNB-75 CNS 92% | SNB-19 CNS 93.5% | U251 CNS 99.5% | PC-3 prostate 91.9% | SK-MEL-5 melanoma 93.5% | UACC-62 melanoma 90.5% | LOX IMVI melanoma 98.1% | SK-MEL-28 melanoma 116%

COc1cc(C(=O)/C=C/c2c(-c3ccc(F)cc3)nc3ncccn23)cc(OC)c1OC
inactive: DU-145 prostate 31.8% | K-562 leukemia 17.9% | MALME-3M melanoma 50.7% | MDA-MB-231 breast 64.4% | RXF 393 renal 13.6% | SF-268 CNS 51% | SF-295 CNS 56.4% | SF-539 CNS 28.5% | UACC-257 melanoma 47% | HCT-15 colon 43.5% | HT29 colon 38.2% | SNB-75 CNS 59.2% | SNB-19 CNS 88.2% | U251 CNS 48.2% | PC-3 prostate 47% | SK-MEL-5 melanoma 30.5% | UACC-62 melanoma 52.2% | LOX IMVI melanoma 36.4% | SK-MEL-28 melanoma 49.2%

COc1cc(/C=C/C(=O)c2cccc(-n3cc(-c4ccc(Cl)cc4)[nH]c3=O)c2)cc(OC)c1OC
active: HT29 colon -12% | LOX IMVI melanoma -47.4%
inactive: DU-145 prostate 37.1% | K-562 leukemia 20.9% | MALME-3M melanoma 94.2% | MDA-MB-231 breast 76.7% | RXF 393 renal 53.6% | SF-268 CNS 48.8% | SF-295 CNS 80.8% | SF-539 CNS 33.7% | UACC-257 melanoma 67.2% | HCT-15 colon 40.3% | SNB-75 CNS 84.9% | SNB-19 CNS 75.5% | U251 CNS 30.9% | PC-3 prostate 47.7% | SK-MEL-5 melanoma 58.2% | UACC-62 melanoma 72.4% | SK-MEL-28 melanoma 86.5%

c1ccc(-c2oc3ccccc3c2-c2ccccc2)cc1
inactive: DU-145 prostate 115% | K-562 leukemia 67.7% | MALME-3M melanoma 110% | MDA-MB-231 breast 100% | RXF 393 renal 99.1% | SF-268 CNS 109% | SF-295 CNS 104% | SF-539 CNS 98.5% | UACC-257 melanoma 111% | M14 melanoma 102% | HCT-15 colon 93.6% | SNB-75 CNS 72.5% | SNB-19 CNS 99.3% | U251 CNS 95.9% | PC-3 prostate 90% | SK-MEL-5 melanoma 84.3% | UACC-62 melanoma 80% | LOX IMVI melanoma 95.8% | SK-MEL-28 melanoma 113%

CCOC(=O)c1c2c(c(C)n1C)-c1nn(Cc3ccc(OC)cc3)cc1CC2
inactive: DU-145 prostate 106% | K-562 leukemia 69.1% | MALME-3M melanoma 161% | MDA-MB-231 breast 98.2% | RXF 393 renal 113% | SF-268 CNS 103% | SF-295 CNS 100% | SF-539 CNS 111% | UACC-257 melanoma 113% | HCT-15 colon 83.9% | HT29 colon 79.1% | SNB-75 CNS 103% | SNB-19 CNS 95.2% | U251 CNS 96.4% | PC-3 prostate 66.3% | SK-MEL-5 melanoma 69.6% | UACC-62 melanoma 68.9% | LOX IMVI melanoma 84.5% | SK-MEL-28 melanoma 119%
